# A number with no mark means an inactive call. For some assays here: Measured potencies and affinities stand elsewhere. Activity calls are given as the source filed them. Unless noted, no rule for the calls is given here.
# Assays:
# [1] = antimalarial activity against Dd2 strain (AID 2302;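 active = growth inhibition above 50% at the single 2 µM test dose, taken to imply half-maximal potency below 2 µM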;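 also: 0% = DMSO untreated growth and 100% = chloroquine plus artemisinin killed control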); conditions: P. falciparum Dd2 in RBCs, LDH growth readout, 72 h; at 2 µM; stronger effect = higher value
# [2] = HepG2 cytotoxicity, primary screen, cytotoxicity control for P. falciparum antimalarial project, cell-based, ATP luminescence (AID 2303;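 active = inhibition above 50%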;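 also: 0% = DMSO wells and 100% = digitonin-killed cells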); conditions: HepG2 viability, 24-48 h, at 10 µM, stronger effect = higher value
# [3] = biological target: L-lactate dehydrogenase (Plasmodium falciparum (isolate CDC / Honduras)) (UniProt Q27743); experiment: PfLDH activity inhibition – cell lysate, 3D7 strain, counter-screen for P. falciparum growth inhibition project (AID 2304);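 also: 0% = vehicle and 100% = reference inhibitor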; conditions: P. falciparum 3D7 crude extract, LDH APAD/NBT absorbance; at 2 µM; stronger effect = higher value
# L-lactate dehydrogenase (Plasmodium falciparum (isolate CDC / Honduras)), sequence (Q27743 whole entry, looked up): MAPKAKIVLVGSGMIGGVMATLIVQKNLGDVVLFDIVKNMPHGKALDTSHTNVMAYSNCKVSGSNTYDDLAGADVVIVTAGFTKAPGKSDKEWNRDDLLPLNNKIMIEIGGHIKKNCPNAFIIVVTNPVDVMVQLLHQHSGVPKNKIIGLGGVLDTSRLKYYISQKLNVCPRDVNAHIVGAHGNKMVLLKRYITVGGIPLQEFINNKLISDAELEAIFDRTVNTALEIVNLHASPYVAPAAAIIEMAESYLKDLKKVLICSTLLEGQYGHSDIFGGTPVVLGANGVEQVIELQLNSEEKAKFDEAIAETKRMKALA
# [4] = inhibition of 3D7 malaria parasite growth – strain 3D7 (AID 2306);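 also: 0% = DMSO wells and 100% = chloroquine plus artemisinin control wells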; conditions: P. falciparum 3D7 erythrocytic growth, LDH absorbance, 72 h; at 2 µM; stronger effect = higher value
# [5] = biological target: Calcium-dependent protein kinase 1 (Plasmodium falciparum (isolate 3D7)) (UniProt P62344); experiment: PfCDPK1 kinase inhibitors, biochemical, TCAMS library (AID 1159585; cut-off not given, nearly all actives have IC50 up to about 0.98 µM;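 also: inhibitors leave more ATP so luminescence rises with inhibition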); conditions: recombinant PfCDPK1, Kinase-Glo ATP depletion luminescence
# Calcium-dependent protein kinase 1 (Plasmodium falciparum (isolate 3D7)), sequence (P62344 whole entry, looked up): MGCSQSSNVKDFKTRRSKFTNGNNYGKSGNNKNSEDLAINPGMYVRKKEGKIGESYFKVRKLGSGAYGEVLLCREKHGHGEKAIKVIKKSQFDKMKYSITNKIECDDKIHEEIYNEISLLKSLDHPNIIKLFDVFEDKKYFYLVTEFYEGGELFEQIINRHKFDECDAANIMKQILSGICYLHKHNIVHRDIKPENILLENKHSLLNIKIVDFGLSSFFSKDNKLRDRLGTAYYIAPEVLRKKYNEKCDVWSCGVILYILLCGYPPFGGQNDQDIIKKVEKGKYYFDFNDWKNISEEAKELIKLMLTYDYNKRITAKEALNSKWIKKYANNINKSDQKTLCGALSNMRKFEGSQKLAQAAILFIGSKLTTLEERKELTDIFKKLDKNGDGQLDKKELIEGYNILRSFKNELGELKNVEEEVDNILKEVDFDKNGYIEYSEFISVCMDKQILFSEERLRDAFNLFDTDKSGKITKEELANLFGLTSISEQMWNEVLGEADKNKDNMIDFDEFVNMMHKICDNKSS
# [6] = biological target: Plasmodium falciparum protein kinase 6 (PK6, PF3D7_1337100) (UniProt Q8IDW1); experiment: PfPK6 kinase inhibitors, biochemical, TCAMS library (AID 1159586); conditions: recombinant PfPK6, Kinase-Glo ATP depletion luminescence
# Plasmodium falciparum protein kinase 6 (PK6, PF3D7_1337100), sequence (Q8IDW1 1-305): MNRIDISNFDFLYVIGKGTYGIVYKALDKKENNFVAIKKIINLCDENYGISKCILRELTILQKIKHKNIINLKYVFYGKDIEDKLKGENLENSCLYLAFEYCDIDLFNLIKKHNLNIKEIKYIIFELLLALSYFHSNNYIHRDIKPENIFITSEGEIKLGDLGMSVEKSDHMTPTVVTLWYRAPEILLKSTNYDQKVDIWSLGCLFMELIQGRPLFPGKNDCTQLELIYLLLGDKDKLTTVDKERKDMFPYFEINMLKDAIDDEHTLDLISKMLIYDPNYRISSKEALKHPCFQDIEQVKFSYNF
# [7] = biological target: Protein kinase 7 (PK7), Plasmodium falciparum 3D7 (PF3D7_0213400) (UniProt Q7YTF7); experiment: inhibition of Plasmodium PK7 catalytic activity – biochemical, TCAMS antimalarial set, Kinase-Glo luminescence (AID 1159587); conditions: recombinant PfPK7, Kinase-Glo ATP depletion luminescence
# Protein kinase 7 (PK7), Plasmodium falciparum 3D7 (PF3D7_0213400), sequence (Q7YTF7 1-343): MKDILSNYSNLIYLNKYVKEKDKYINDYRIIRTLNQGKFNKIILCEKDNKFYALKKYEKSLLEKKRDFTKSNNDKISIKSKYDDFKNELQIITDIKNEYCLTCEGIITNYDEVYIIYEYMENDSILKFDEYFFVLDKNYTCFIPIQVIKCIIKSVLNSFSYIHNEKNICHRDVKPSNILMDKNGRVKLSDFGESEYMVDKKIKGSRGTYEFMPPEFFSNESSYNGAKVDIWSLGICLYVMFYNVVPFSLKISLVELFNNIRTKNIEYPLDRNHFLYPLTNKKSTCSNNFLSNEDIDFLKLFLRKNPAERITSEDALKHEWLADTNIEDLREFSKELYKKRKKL
# [8] = biological target: Calcium-dependent protein kinase 4 (Plasmodium falciparum (isolate 3D7)) (UniProt Q8IBS5); experiment: PfCDPK4 kinase inhibitors, biochemical, TCAMS library (AID 1159588; cut-off not given, nearly all actives have IC50 up to about 0.91 µM); conditions: recombinant PfCDPK4, Kinase-Glo ATP depletion luminescence
# Calcium-dependent protein kinase 4 (Plasmodium falciparum (isolate 3D7)), sequence (Q8IBS5 whole entry, looked up): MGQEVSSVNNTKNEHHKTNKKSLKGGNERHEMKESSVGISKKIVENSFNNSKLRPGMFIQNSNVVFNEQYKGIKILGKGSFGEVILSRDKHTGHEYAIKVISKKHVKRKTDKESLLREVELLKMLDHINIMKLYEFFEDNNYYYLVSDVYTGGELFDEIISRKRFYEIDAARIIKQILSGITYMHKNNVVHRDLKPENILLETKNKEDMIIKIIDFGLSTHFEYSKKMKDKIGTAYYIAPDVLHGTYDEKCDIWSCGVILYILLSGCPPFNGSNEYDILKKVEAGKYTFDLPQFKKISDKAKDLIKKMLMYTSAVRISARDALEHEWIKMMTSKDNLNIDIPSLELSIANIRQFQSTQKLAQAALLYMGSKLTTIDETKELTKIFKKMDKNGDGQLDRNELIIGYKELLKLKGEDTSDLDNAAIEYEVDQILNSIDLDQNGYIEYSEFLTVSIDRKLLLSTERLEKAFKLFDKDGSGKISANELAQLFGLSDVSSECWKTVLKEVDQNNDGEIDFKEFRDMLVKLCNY
Structure (SMILES),growth inhibition [1],inhibition [2],inhibition [3] [%],growth inhibition [4],outcome [5],outcome [6],outcome [7],outcome [8]
N#Cc1ccc2c(c1)CCN(CCC1CCC(NC(=O)/C=C/c3cccc4cc[nH]c34)CC1)CC2 (stereo not given),29%,22%,-3,89% (active),inactive,inactive,inactive,inactive
O=S(=O)(NC1CCN(c2ccnc3ccccc23)C1)c1ccc(OC(F)(F)F)cc1 (stereo not given),-1%,34%,5,88% (active),inactive,inactive,inactive,inactive
CC(=O)c1nccc(C)c1N,-1%,10%,1,92% (active),inactive,inactive,inactive,inactive
CC(C)(C)C1CCC(CC2=C(C(=O)O)c3ccccc3C2=O)CC1 (stereo not given),56% (active),-4%,-1,91% (active),inactive,inactive,inactive,inactive
CS(=O)(=O)c1ccc(Nc2ncc(-c3ccc(S(C)(=O)=O)cc3)c(OCC(F)(F)F)n2)cc1,98% (active),-7%,-3,97% (active),inactive,inactive,inactive,inactive
COc1cc(-c2cc(-c3ccc(OCCN(C)C)cc3)[nH]c2-c2ccncc2)ccc1Cl,100% (active),28%,-2,101% (active),inactive,inactive,inactive,inactive
COc1cccc(-c2cc(C(=O)Nc3cc(Oc4ccc(O)cc4)cc([N+](=O)[O-])c3)on2)c1,30%,16%,7,89% (active),inactive,inactive,inactive,inactive
COc1cccc(OC)c1OCCCON1C(N)=NC(N)=NC1(C)C,96% (active),53% (active),1,95% (active),inactive,inactive,inactive,inactive
O=S(=O)(Nc1ccc(-c2ccc(CN3CCCC3)cc2)cc1)c1cccc2cccnc12,10%,37%,-8,91% (active),inactive,inactive,inactive,inactive
Cc1cc(NCCC(=O)NCc2cccc(F)c2)nc(NCCc2ccc(F)cc2)n1,2%,0%,-1,89% (active),inactive,inactive,inactive,inactive
Cc1cc(-c2ccc(CNCc3ccc(F)cc3)cc2)ccc1S(=O)(=O)NCCN1CCCC1,41%,95% (active),-1,100% (active),inactive,inactive,inactive,inactive
CCc1c(CCNCCCCCNCCc2ccc(OC)c(OC)c2CC)ccc(OC)c1OC,1%,59% (active),-1,101% (active),inactive,inactive,inactive,inactive
CCCCCCCN1CC[C@@H](CCC(O)c2ccnc3ccc(OC)cc23)[C@@H](CC)C1 (stereo not given in full),93% (active),34%,-1,97% (active),inactive,inactive,inactive,inactive
COc1ccc2nccc([C@@H](O)CN3CCC(NCc4cn5cc(F)ccc5n4)CC3)c2c1,5%,19%,-5,96% (active),inactive,inactive,inactive,inactive
COc1cc2nc(NCCc3ccccc3)nc(NC(C)c3ccccc3)c2cc1OC (stereo not given),100% (active),9%,1,99% (active),inactive,inactive,inactive,inactive
Cc1cccc2[nH]c(-c3ccc(-c4ccc(NC(=O)Nc5ccc(F)c(F)c5F)cc4)s3)nc12,99% (active),58% (active),2,100% (active),inactive,inactive,inactive,inactive
N#Cc1cccc(NC(=O)Nc2ccc(-c3csc(-c4nc5ccccc5[nH]4)c3)cc2)c1,97% (active),63% (active),-3,103% (active),inactive,inactive,inactive,inactive
Cc1nnsc1C(=O)Nc1cccc(-c2ccc(-c3nc4c(C)cccc4[nH]3)s2)c1,44%,46%,4,100% (active),inactive,inactive,inactive,inactive
CCNc1cc(C(=O)N[C@@H](Cc2ccccc2)[C@H](O)CN[C@@H](C)c2cccc(OC)c2)cc(N2CCCC2=O)c1,65% (active),5%,-1,95% (active),inactive,inactive,inactive,inactive
COc1ccc2nccc([C@@H](O)CN3CCC(NC(=O)C(=Cc4ccc(Cl)cc4Cl)c4ccc(-c5ccccc5)cc4)CC3)c2c1,98% (active),1%,-2,100% (active),inactive,inactive,inactive,inactive

Structure (SMILES),growth inhibition [1],inhibition [2],inhibition [3] [%],growth inhibition [4],outcome [5],outcome [6],outcome [7],outcome [8]
COc1cc(Nc2nccc(NCC(O)c3ccc(C(F)(F)F)cc3)n2)cc(OC)c1OC (stereo not given),14%,45%,-2,91% (active),inactive,inactive,inactive,inactive
N=C(N)c1ccc2nc(SCc3ccccc3)[nH]c2c1,100% (active),-1%,1,97% (active),inactive,inactive,inactive,inactive
Nc1nc(N)c2c(ccc3c2ccn3Cc2ccc(OCc3ccccc3)cc2)n1,1%,5%,-2,98% (active),inactive,inactive,inactive,inactive
Clc1ccc2c(NCc3ccccc3)ccnc2c1,100% (active),40%,1,101% (active),inactive,inactive,inactive,inactive
COc1cc(OC)cc(-c2nn(-c3ccc([N+](=O)[O-])cc3C#N)c(=S)n2CC2CCCO2)c1 (stereo not given),75% (active),9%,0,98% (active),inactive,inactive,inactive,inactive
CCCc1cc(Cc2cnc(N)nc2N)ccc1OCCCCCC(=O)OCC,1%,-11%,0,97% (active),inactive,inactive,inactive,inactive
Cc1ccc(Cn2ncc(NC3CCNCC3)c(Cl)c2=O)cc1NC(=O)Nc1ccc(-c2ccccc2)cc1,61% (active),18%,-2,99% (active),inactive,inactive,inactive,inactive
O=C(/C=C/c1ccc(Cl)c(Cl)c1)N1CCC(CNCc2cccc3cc[nH]c23)CC1,14%,1%,-2,85% (active),inactive,inactive,inactive,inactive
Nc1cccc(CNCc2cccc(-c3ccc(-c4nc5ccccc5[nH]4)cc3)c2)c1,92% (active),-1%,-2,101% (active),inactive,inactive,inactive,inactive
COc1ccc2ncc(F)c(CCN3CCC(NCc4cc(F)c5c(c4)OCCO5)CC3)c2n1,67% (active),15%,-5,100% (active),inactive,inactive,inactive,inactive
CCCN1CCN(Cc2ccc(C(=O)Nc3ccc(Cl)cc3)cc2)CC1,14%,48%,-2,94% (active),inactive,inactive,inactive,inactive
Clc1nc(Cl)c2c(ccn2Cc2ccccc2)n1,61% (active),-14%,-11,100% (active),inactive,inactive,inactive,inactive
C[C@@H]1CN(c2ncc(-c3ccc(CNC4Cc5ccccc5C4)cc3)cn2)C[C@H](C)N1,78% (active),27%,-10,85% (active),inactive,inactive,inactive,inactive
O=C(Nc1cccc(CN2CCN(Cc3cccc(O)c3)CC2)c1)c1cc2ccccc2s1,54% (active),13%,0,86% (active),inactive,inactive,inactive,inactive
COc1ccc(OC)c(Cc2cnc3nc(N)[nH]c(=O)c3c2C)c1,4%,62% (active),3,98% (active),inactive,inactive,inactive,inactive
O=c1[nH]c2ccc3[nH]cccc3c2c1C=Nc1ccc(N2CCN(CCO)CC2)cc1,55% (active),34%,-6,86% (active),inactive,inactive,inactive,inactive
COc1ccc2ccccc2c1CNCC1CCN(CC2CCCCC2)CC1,27%,23%,-3,98% (active),inactive,inactive,inactive,inactive
O=C(Cn1c(CCc2cccc(F)c2F)cc(=O)c2ccccc21)N(Cc1ccc(-c2ccc(C(F)(F)F)cc2)cc1)C1CCN(CCN2CCOCC2)CC1,41%,53% (active),4,101% (active),inactive,inactive,inactive,inactive
Cc1oc(-c2cccc(Oc3ccccc3)c2)nc1CN(Cc1cnn(C)c1)C(C)C,61% (active),22%,2,89% (active),inactive,inactive,inactive,inactive
CCCCN(C(=O)c1ccccc1Cl)c1nnc(-c2ccccc2C)s1,86% (active),12%,0,90% (active),inactive,inactive,inactive,inactive

# Reference: PubChem BioAssay
